Screening results (PubChem)
TDP1 cell noCPT: qHTS for Inhibitors of human tyrosyl-DNA phosphodiesterase 1 (TDP1): qHTS in cells in absence of CPT; DT40 Tdp1-/- hTDP1 cells, no CPT, ATP luminescence, 48 h; Potency, µM (series often up to 46.2 µM), most hits filed as inhibitors; hit rate 15% among 420,000; AID 686978, 2013; further: nearly all actives have a fitted effect of over 55% in size
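Chicken DT40 Tdp1-/- cells stably complemented with human TDP1 were seeded at 400 cells/well with DMSO in place of 20 nM camptothecin. After compound pinning, cells grew at least 48 hr at 37 °C; viability read by CellTiter-Glo luminescence.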
KB-3-1 cytotox: KB-3-1 parental cell cytotoxicity. KB-3-1 viability, CellTiter-Glo ATP luminescence, 72 h. Potency, µM (series often up to 46.1 µM), usual class: cytotoxic. hit rate 1.4% among 400,000; further: nearly all actives have a fitted effect of over 60% in size
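KB-3-1 cells, DMEM (no phenol red) + 10% FBS; compound by pin transfer, 72 h, 37 °C. Readout: CellTiter-Glo luminescence after 10 min. Data normalized, curve-fitted.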
KB-V1 cytotox: kills drug-selected multidrug resistant KB-V1 cells. KB-V1 MDR cells viability, CellTiter-Glo, 72 h. Potency, µM (series often up to 46.1 µM), actives largely listed as cytotoxic. hit rate 3.4% among 400,000. AID 1347076; further: nearly all actives have a fitted effect of over 60% in size
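Readout: CellTiter-Glo luminescence, 10 min after addition. Cells: KB-V1 MDR subline, 72 h at 37 degrees C with compound. Analysis: corrected, normalized data fitted to concentration-effect curves.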
HT1080 IDH1KD tx: HT-1080 IDH1 knockdown cell toxicity (counter line). HT-1080 IDH1 knockdown viability, ATP luminescence, 48 h. Potency, µM (top dose mostly 46.1 µM), hits mostly cytotoxic. AID 686971. hit rate 2% among 360,000
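Assay cells: HT-1080 with IDH1 knockdown, 750 per well, RPMI/5% FBS. Exposure: 48 h at 37 °C following 2 h pre-incubation. Read: CellTiter-Glo luminescence; fitted concentration-response, curve class assigned.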
TDP1 cell CPT: DT40-hTDP1 cell growth loss with CPT. chicken DT40 Tdp1-/-;hTDP1 cells + 20 nM CPT, ATP luminescence, 48 h. Potency, µM (top dose mostly 46.2 µM), hits mostly inhibitors. hit rate 12% among 420,000; further: nearly all actives have a fitted effect of over 55% in size
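Cell growth measured by CellTiter-Glo luminescence after a minimum 48 h, 37 C compound exposure with 20 nM CPT in Tdp1-knockout DT40 cells stably expressing hTDP1, seeded 400/well; qHTS titration format.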
HT1080-NT tox: kills 2HG-producing HT-1080-NT fibrosarcoma cells | HT-1080-NT fibrosarcoma viability, CellTiter-Glo ATP luminescence, 48 h | Potency, µM (doses to about 46.1 µM), actives largely listed as cytotoxic | hit rate 1.6% among 360,000;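 further: NT is the 2HG producing partner of a matched IDH1 knockdown line; nearly all actives have a fitted effect of over 55% in size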
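Viability by CellTiter-Glo luminescence after 48 h compound exposure at 37C of HT-1080-NT cells (750/well, RPMI, 5% FBS). % activity scaled between DMSO wells and medium-only wells, then curve-fitted and categorized by curve class.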
Of the large screens only hits and unclear results are named; the others gave an inactive call. The list is not random: actives were taken first. Their share in the collection is about 19%. The call rests on the fitted dose curve; in most records, active means well fitted curve in the direction sought with a large enough effect; inconclusive means small, poorly fitted or top-dose-only effect, or another doubt; inactive means no such curve, though single readings can be large; an effect the other way counts as inactive or inconclusive.

CCC(=O)N1c2ccccc2CC1C(=O)NCCN1CCN(c2ccccc2F)CC1 (configuration not stated)	TDP1 cell noCPT inconclusive, TDP1 cell CPT inconclusive (no result: HT1080 IDH1KD tx, HT1080-NT tox)
O=C(Nc1nnc(-c2ccccc2)o1)C1CCCN1S(=O)(=O)c1cccs1 (configuration not stated)	TDP1 cell noCPT inconclusive
CN(C)C(=O)CCC(=O)N1CCCC(C(=O)c2ccc(C(F)(F)F)cc2)C1 (configuration not stated)	TDP1 cell noCPT 26µM, TDP1 cell CPT inconclusive
COc1ccc(N2CCN(C(CNS(C)(=O)=O)c3ccco3)CC2)cc1 (configuration not stated)	KB-3-1 cytotox inconclusive
Cc1cccc(N(CC(=O)NC2CCCC2)C(=O)c2csnn2)c1C	KB-3-1 cytotox inconclusive
CC(=O)NC1C(OC2OC(CC(O)C3OC([N+]4=CCC(=O)NC4=O)C(O)C3O)C(O)C(O)C2NC(=O)/C=C/CCCCCCCCC(C)C)OC(CO)C(O)C1O (configuration not stated)	TDP1 cell noCPT 0.0904µM, TDP1 cell CPT 0.114µM (no result: KB-3-1 cytotox, KB-V1 cytotox, HT1080 IDH1KD tx, HT1080-NT tox)
CCOc1ccc(NC(=O)CC2C(=O)N(c3ccccc3)C(=O)N2C2CCCC2)cc1 (configuration not stated)	TDP1 cell CPT inconclusive (no result: HT1080 IDH1KD tx, HT1080-NT tox)
CC1C(=O)N(Cc2cn(CCC3OCCO3)nn2)CCS(=O)(=O)N1Cc1ccc(-c2ccc(F)cc2)cc1 (configuration not stated)	TDP1 cell noCPT inconclusive, TDP1 cell CPT inconclusive
COc1ccc(-c2csc(NC(=O)CS(=O)(=O)c3ccccc3)n2)cc1OC	TDP1 cell noCPT 16.4µM, KB-V1 cytotox inconclusive, TDP1 cell CPT inconclusive
COc1ccc(C(=O)Nc2ccc(C(=O)N3CCOCC3)cc2)cc1OC	none
O=c1c2ccccc2nc(/C=C/c2ccc(Cl)cc2)n1CCO	TDP1 cell noCPT inconclusive, KB-V1 cytotox inconclusive, TDP1 cell CPT 20.6µM
CC(C)(C)NC(=O)C(c1ccc(F)cc1)N(Cc1ccco1)C(=O)CCC(=O)Nc1nccs1 (configuration not stated)	KB-V1 cytotox inconclusive
CN1CC[C@]2(CCN3CCc4c(oc5ccccc45)[C@@H]3C2)N(C)C1=O	TDP1 cell noCPT 18µM, KB-V1 cytotox inconclusive, TDP1 cell CPT inconclusive, HT1080-NT tox inconclusive
Cc1ccsc1C(=O)Nc1nnc(-c2ccco2)o1	KB-3-1 cytotox inconclusive, KB-V1 cytotox inconclusive, HT1080 IDH1KD tx inconclusive, TDP1 cell CPT inconclusive
CN(CC(=O)Nc1ccc(Cl)c(C(F)(F)F)c1)C(=O)c1cc(-c2ccncc2)nc2ccccc12	TDP1 cell noCPT 18µM, KB-3-1 cytotox inconclusive, KB-V1 cytotox inconclusive, TDP1 cell CPT inconclusive
CCc1cccc(C)c1NC(=O)CN(C)Cc1ccc(Br)cc1	TDP1 cell noCPT inconclusive, KB-V1 cytotox inconclusive, TDP1 cell CPT 20.6µM
Cc1cc(C)n(-c2nnc3n2N=C(c2ccccc2)CS3)n1	none
CCCN(CCC)C(=O)CSc1nc2ccccc2c(=O)n1Cc1ccco1	TDP1 cell noCPT 21µM, TDP1 cell CPT 18µM (no result: KB-3-1 cytotox, KB-V1 cytotox, HT1080 IDH1KD tx, HT1080-NT tox)
CC(=O)Oc1cc2cccc(OC(C)=O)c(=O)c2c(OC(C)=O)c1OC(C)=O	TDP1 cell noCPT 18µM, KB-V1 cytotox inconclusive, TDP1 cell CPT 4.6µM, HT1080-NT tox inconclusive
Cc1cc(NC(=O)/C(C#N)=C/c2ccc(-c3ccc(SC(F)F)cc3)o2)n(-c2ccccc2)n1	TDP1 cell noCPT 18.4µM, TDP1 cell CPT inconclusive
CCOC(=O)c1c(C)[nH]c(C(=O)COC(=O)COc2ccc(OC)cc2)c1C	KB-V1 cytotox 18.4µM
CS(=O)(=O)N1CCN(C(=O)c2cc(-c3ccccc3)nc3ccccc23)CC1	TDP1 cell CPT inconclusive
COc1cccc(-c2nc(C(=O)NCCCN3CCOCC3)cc3c2[nH]c2ccccc23)c1	TDP1 cell noCPT 8.2µM, KB-V1 cytotox 18.4µM, TDP1 cell CPT 9.2µM
Cc1ccc(NS(=O)(=O)c2ccc(NC(=O)C3CCCO3)cc2)cc1 (configuration not stated)	TDP1 cell noCPT 11.6µM, KB-V1 cytotox 13µM, TDP1 cell CPT inconclusive
COc1ccc(N(C)S(=O)(=O)c2cccc(C(=O)NCc3ccc(C)cc3)c2)cc1	TDP1 cell noCPT inconclusive, KB-V1 cytotox 6.5µM, TDP1 cell CPT inconclusive
CCC(=O)N1c2ccccc2CC1C(=O)NCc1ccc(OC(C)C)cc1 (configuration not stated)	TDP1 cell noCPT inconclusive, TDP1 cell CPT inconclusive (no result: HT1080 IDH1KD tx, HT1080-NT tox)
CCOC(=O)c1ccc(CSc2nncn2N)o1	none
Cc1cc(C)c2oc(=O)cc(CN3CCC(C)CC3)c2c1	TDP1 cell noCPT 26µM, TDP1 cell CPT inconclusive
O=C(CC1CC2CCC1C2)NCCc1ccc(Cl)cc1 (configuration not stated)	TDP1 cell CPT inconclusive
Cc1ccc(S(=O)(=O)N2CCN(C(=O)C3CCCC3)CC2)cc1C	TDP1 cell noCPT inconclusive, TDP1 cell CPT inconclusive
O=C(Nc1ccccc1Cl)OCC#CCOC(=O)Nc1ccccc1Cl	none
O=C(/C=C/c1cccc(C(F)(F)F)c1)Nc1cccc(C(F)(F)F)c1	TDP1 cell noCPT 23µM, KB-3-1 cytotox inconclusive, KB-V1 cytotox inconclusive, HT1080 IDH1KD tx 7.9µM, TDP1 cell CPT 23µM, HT1080-NT tox 11µM
O=C(Nc1ccccc1O)c1cccc(S(=O)(=O)Nc2ccccc2O)c1	TDP1 cell noCPT inconclusive
CCCc1ccc(OCC(=O)Nc2scc(-c3cccs3)c2C(=O)OC)cc1	TDP1 cell noCPT inconclusive, TDP1 cell CPT inconclusive (no result: HT1080 IDH1KD tx, HT1080-NT tox)
Cc1cccc(C(=O)NC(=S)Nc2ccc(S(=O)(=O)N3CCCCC3)cc2)c1	TDP1 cell noCPT 15µM, TDP1 cell CPT 18µM
O=C(NCC(c1ccc2c(c1)OCO2)N1CCOCC1)c1cccc(Cl)c1 (configuration not stated)	TDP1 cell noCPT inconclusive, KB-V1 cytotox inconclusive, TDP1 cell CPT inconclusive (no result: HT1080 IDH1KD tx, HT1080-NT tox)
Cc1cccc(NC(=O)C(Cc2ccccc2)n2cccc2)c1C (configuration not stated)	TDP1 cell noCPT 14.6µM, TDP1 cell CPT 16.4µM (no result: KB-3-1 cytotox, KB-V1 cytotox, HT1080 IDH1KD tx, HT1080-NT tox)
CC(=O)N1CCN(S(=O)(=O)c2cccc(C(=O)OCc3ccc(F)cc3)c2)CC1	TDP1 cell noCPT 18.4µM, TDP1 cell CPT inconclusive
COc1ccc(NC(=O)[C@@H]2CC=C[C@@H]3CCN(C4CCCCC4)C(=O)[C@@H]32)cc1	TDP1 cell noCPT inconclusive, TDP1 cell CPT inconclusive
